This is part of a sample that, as a whole, favours compounds with a hit. Of some 83,000 tested, about 20% had one in any assay.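 Cells were grown in 96-well plates and exposed to the test compound at a single concentration for 48 hours; results are reported as percent growth, with values below 10 considered active.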 Unmarked numbers belong to inactive results. Calls of active or inactive are those of the source.
What was measured:
Assay in all cases: NCI-60 one-dose screen, 48 h (100 = growth as untreated, 0 = no growth, -100 = all killed)
Settings in all cases: 10 µM unless noted
T-47D breast = system: T-47D breast
BT-549 breast = system: BT-549 breast
MDA-MB-435 melanoma = system: MDA-MB-435 melanoma
SW-620 colon = system: SW-620 colon
MCF7 breast = system: MCF7 breast
HCT-116 colon = system: HCT-116 colon
HCC-2998 colon = system: HCC-2998 colon
KM12 colon = system: KM12 colon

Row | SMILES | growth (T-47D breast) | growth (BT-549 breast) | growth (MDA-MB-435 melanoma) | growth (SW-620 colon) | growth (MCF7 breast) | growth (HCT-116 colon) | growth (HCC-2998 colon) | growth (KM12 colon)
1 | CCCCCCN(CCCCCC)CCCNc1nccc2ccccc12 | -13.6% (active) | 39.7% | 0.549% (active) | 6.78% (active) | -28% (active) | 8.24% (active) | -59.4% (active) | 9.96% (active)
2 | O=C1C=CC(=O)N1c1cc(Cl)c(Cl)cc1Cl | 103% | 97.9% | 106% | 110% | 87.8% | 90% | 103% | 106%
3 | N#CC(=C1SCS1)[N+](=O)[O-] | 29.1% | -6.56% (active) | 16.4% | 19.3% | 16.7% | 35.8% | 27% | 14.2%
4 | OC(c1cc(-c2ccc(Cl)cc2)nc2c(Cl)cccc12)C1CCCCN1 (configuration not stated) | -82.9% (active) | 73.6% | -78.8% (active) | -86.2% (active) | -88.7% (active) | -28.8% (active) | -68.9% (active) | -89% (active)
5 | COc1ccc(NC(=O)/C(=C/N2C(=O)/C(=C/c3ccc(OC)c(OC)c3)NC2=S)C(C)=O)cc1 | 19.1% | 55.2% | 72.2% | 83.6% | 40.9% | 73.7% | 88.7% | 95.1%
6 | CCc1oc2ccccc2c1C(=O)c1cc(Br)c(O)c(Br)c1 | 62.1% | 35.4% | -11.1% (active) | 61.4% | 69.2% | 73.5% | 85.9% | 77.5%
7 | OCCOSCCO | 110% | 110% | 109% | 105% | 97.7% | 102% | 111% | 112%
8 | NCCCN(CCCN)CCCNCc1c2ccccc2c(CNCCCN(CCCN)CCCN)c2ccccc12 | 80.9% | 103% | 107% | 100% | 97.1% | 90.6% | 97.6% | 97.2%
9 | CC1(C)OCC(COC(c2ccccc2)(c2ccccc2)c2ccccc2)O1 (configuration not stated) | 84.3% | 119% | 106% | 104% | 100% | 89.7% | 97.4% | 96.5%
10 | COC(=O)c1cc([N+](=O)[O-])cc([N+](=O)[O-])c1Cl | -28.3% (active) | 117% | 81.7% | 31.7% | 45.1% | -42.8% (active) | 106% | 105%
11 | O=C1Nc2ccc(Br)cc2C1=O | 96.2% | 105% | 98.3% | 86% | 91.5% | 94.2% | 111% | 96.7%
12 | O=C(Nc1ccc(Cl)c(Cl)c1)OCc1ccco1 | 38.4% | 31.6% | 0.451% (active) | 40.4% | 14.8% | 26.6% | 56.4% | 8.03% (active)
13 | Cc1cc(I)nc2ccccc12 | 95.8% | 104% | 112% | 107% | 101% | 106% | 103% | 115%
14 | O=C1C=CC(=O)c2c(O)c(CO)c(CO)c(O)c21 | 96.3% | 97% | 83.5% | 109% | 96.9% | 74.7% | 108% | 115%
15 | COC1=CC(=O)c2c(O)c3c(c(O)c2C1=O)CC(C)(O)OC3 (configuration not stated) | 0.836% (active) | 28.1% | -95% (active) | 16.6% | -27.1% (active) | -27.6% (active) | -20.5% (active) | 9.83% (active)
16 | CCOC(=O)c1cc(CC)sc1NC(=O)CC(C)=O | 34.8% | 27.3% | 68.8% | 49.7% | 15.9% | 26.5% | 69.4% | 47.1%
17 | CCCCC(C=O)(C=C=C(C)C)CC (configuration not stated) | 111% | 103% | 99.1% | 106% | 90.9% | 106% | 109% | 109%

Row | SMILES | growth (T-47D breast) | growth (BT-549 breast) | growth (MDA-MB-435 melanoma) | growth (SW-620 colon) | growth (MCF7 breast) | growth (HCT-116 colon) | growth (HCC-2998 colon) | growth (KM12 colon)
18 | CCN(CC)CCNc1ccc([N+](=O)[O-])c2sc3ccccc3c(=O)c12 | 45.5% | 72% | 18.4% | -5.78% (active) | 8.95% (active) | 17.9% | 36.6% | 22.9%
19 | CCCCCCCCCCCC[N+]1(CCCCCCCCCCCC)CCCC(C)C1 (configuration not stated) | -78.6% (active) | -72.2% (active) | -58.7% (active) | -65.4% (active) | -88.9% (active) | -97.2% (active) | -96.6% (active) | -96.3% (active)
20 | C=C(C(N)=O)C(N)C(=O)O (configuration not stated) | 106% | 108% | 123% | 109% | 102% | 92.4% | 108% | 95.9%
21 | CC(=O)c1ccc2c(c1)CCc1ccccc1-2 | 97.8% | 104% | 100% | 102% | 90.2% | 96.6% | 109% | 109%
22 | Cc1nc(Sc2nc3ccc([N+](=O)[O-])cc3s2)sc1C | 27% | -10.4% (active) | 29.6% | 11.5% | 1.58% (active) | 2.1% (active) | 71.3% | 36.6%
23 | CC(C)(C)c1ccc(O)c(Br)c1 | 103% | 102% | 92.1% | 92.4% | 95.3% | 93.2% | 98% | 104%
24 | CCC(C)(O)Cc1ccc(Cl)cc1 (configuration not stated) | 94.9% | 98.5% | 101% | 99.4% | 92.8% | 97.7% | 109% | 101%
25 | CC1(C)CCCC2=C1C(=O)N(SC(Cl)(Cl)Cl)C2=O | 66.9% | 95.8% | 92.1% | 88% | 67.3% | 75.5% | 96.5% | 101%
26 | CC(=O)c1c(O)c(C)c(O)c2c1OC1=CC(=O)C(C(C)=O)C(=O)C12C (configuration not stated) | 102% | 55.8% | 78.5% | 74.7% | 128% | 94% | 58.1% | 72.6%
27 | CCCCCCCCCCCC[n+]1ccccc1 (tested in a mixture with another compound) | 14.4% | -57.6% (active) | -74% (active) | 0.841% (active) | 2.79% (active) | -9.07% (active) | -47.7% (active) | -95.7% (active)
28 | C/C(=N/NC(N)=S)c1ccc(C)cc1 | 22% | 105% | 96.1% | 75.3% | 25.6% | 8.6% (active) | 110% | 104%
29 | O=C(NNc1ccccc1)OCc1ccccc1 | 69% | 83.1% | 34.1% | 54.3% | 104% | 66% | 75.4% | 19.8%
30 | COc1cccc2c1C(=O)c1c(O)c3c(c(O)c1C2=O)C[C@@](O)(C(=O)CO)C[C@@H]3OC1CC(OC(C)=O)C(OC(C)=O)C(C)O1 (some centres not stated) | -27.3% (active) | -39.7% (active) | 7.04% (active) | 3.7% (active) | 4.45% (active) | -80% (active) | -72% (active) | -39% (active)
31 | Oc1c(Cl)cc(Cl)cc1C=NCC1CCC(CN=Cc2cc(Cl)cc(Cl)c2O)CC1 (configuration not stated) | 71.4% | 90.4% | 88.8% | 116% | 78.1% | 74.9% | 107% | 93.6%
32 | COC(=O)[C@]1(C)CCC[C@]2(C)c3ccc(C(C)C)cc3C(=O)[C@@H](Br)[C@@H]12 | 53.1% | 116% | 91.8% | 86.3% | 57.6% | 85.3% | 106% | 104%
33 | CCOC(=O)C1(C)CCCC1N (configuration not stated) | 105% | 116% | 103% | 106% | 104% | 111% | 115% | 98.5%
34 | C[n+]1ccccc1C[n+]1ccccc1 | 105% | 108% | 115% | 118% | 92.3% | 107% | 110% | 103%
